Screens deposited in PubChem BioAssay by National Center for Advancing Translational Sciences (NCATS).
Most compounds without a hit are left out; they make up all but 7.3% or so of the library.
SMN2 splice up: SMN2 splice variant enhancement; 210,000 tested, 2.8% active; HEK293 SMN2-luciferase splicing reporter, luminescence, 30-36 h; Potency, µM (titrated, usually from 46.1 µM), for the others: top-dose activity change, positive = activation, actives largely listed as activators; further: % of control where 0% means no effect; nearly all actives have a fitted effect of over 55% in size
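qHTS luciferase splicing reporter: luminescence rises when SMN2 exon 7 is included in transfected HEK293 cells. Compound exposure lasted 30-36 h at 37C, with 4.5 mM final sodium butyrate as control, followed by a ONE-Glo read.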
ELG1 genotoxic: induces genotoxicity in HEK293T cells with luciferase-tagged ELG1. HEK293T ELG1-luciferase reporter, luminescence, 16 h. Potency, µM (highest dose often 46 µM), inactives show at the top dose activity change, positive = activation, usual class: activators. 330,000 tested, 1.3% active; further: % of control where 0% means no effect; nearly all actives have a fitted effect of over 60% in size
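Quantitative HTS format in 1536-well plates. HEK293T ELG1-luciferase reporter cells receive test compound and are incubated 16 hr at 37 °C, 5% CO2; ONE-Glo added, 30 min room temperature, then luminescence read.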
FLuc counter: firefly luciferase modulation, counter-screen for miR-21 project; P08659; purified FLuc, Km substrates, luminescence inhibition; Potency, µM (doses to about 57.5 µM), without a hit: at the top dose activity change, negative = inhibition, most hits filed as inhibitors; 360,000 tested, 6.9% active;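 further: plate controls were vehicle for no effect and reference inhibitor for full effect; nearly all actives have a fitted effect of over 55% in size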
Target sequence (P08659 whole entry, looked up): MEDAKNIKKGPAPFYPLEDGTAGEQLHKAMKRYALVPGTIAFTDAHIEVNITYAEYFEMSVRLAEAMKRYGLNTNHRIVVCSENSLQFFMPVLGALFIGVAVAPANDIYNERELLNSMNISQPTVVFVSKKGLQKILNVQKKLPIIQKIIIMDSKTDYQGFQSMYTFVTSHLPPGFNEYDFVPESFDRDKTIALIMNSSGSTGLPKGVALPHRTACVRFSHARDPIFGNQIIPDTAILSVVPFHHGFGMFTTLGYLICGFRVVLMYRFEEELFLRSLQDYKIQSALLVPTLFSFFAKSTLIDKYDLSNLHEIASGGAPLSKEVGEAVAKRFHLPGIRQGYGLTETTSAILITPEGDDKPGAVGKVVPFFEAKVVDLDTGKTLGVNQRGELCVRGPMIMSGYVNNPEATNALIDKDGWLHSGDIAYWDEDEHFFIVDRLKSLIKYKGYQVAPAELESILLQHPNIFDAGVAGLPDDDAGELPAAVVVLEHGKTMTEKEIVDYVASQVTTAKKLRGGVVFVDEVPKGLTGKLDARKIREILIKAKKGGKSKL
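Purified P. pyralis luciferase, 10 nM final, with Km-level 10 uM D-luciferin and 10 uM ATP in 50 mM Tris acetate pH 7.5, 10 mM Mg acetate, 0.01% Tween-20, 0.05% BSA; 6-point qHTS titration about 60 µM downward; luminescence read.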
NPC1 promoter act: activators of NPC1 promoter; Huh7 NPC1 promoter luciferase reporter, 24 h; Potency, µM (top dose mostly 9.22 µM), for inactives: top-dose activation, hits mostly activators; 320,000 tested, 2.4% active; further: % of control where 0% means no effect; nearly all actives have a fitted effect of over 60% in size
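Luciferase expression driven by the NPC1 promoter was measured in stably transfected Huh7 cells after a 24 h compound incubation, using a luciferase reagent and a luminescence read.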
uPA surface inh: cell surface uPA generation inhibition | cell surface uPA generation assay, qHTS | Potency, µM (highest dose often 38.3 µM), for the others: at the top dose activity change, negative = inhibition, hits mostly inhibitors | 330,000 tested, 0.31% active; active means well fitted inhibition curve with a large enough effect; inconclusive means small, poorly fitted or top-dose-only effect; inactive means no such curve, though single readings can be large or run the other way; tested in mouse RAW 264.7 cells; further: on the % scale 0 is the no-effect control and ±100 the full control effect; nearly all actives have a fitted effect of over 55% in size
Rab9 prom act: Rab9 promoter activation | Huh7 Rab9 promoter-luciferase reporter, luminescence, 24 h | Potency, µM (series often up to 9.22 µM), for inactives: top-dose activation, negative = inhibition, usual class: activators | 320,000 tested, 2.8% active; further: % of control where 0% means no effect; nearly all actives have a fitted effect of over 60% in size
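Luminescence read-out: Huh7 cells stably expressing Rab9-luciferase, treated 24 h with compound at 37 °C, then lysed with luciferase reagent for 10 min at ambient before reading.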
* = called active by the depositor; [ ] = dose if it differs, or a comment. Unless noted, the call rests on the fitted dose curve; in most records, active means well fitted curve in the direction sought with a large enough effect; inconclusive means small, poorly fitted or top-dose-only effect, or another doubt; inactive means no such curve, though single readings can be large; an effect the other way counts as inactive or inconclusive. Potency means the concentration at half of the fitted maximal effect.

Results for CCOc1ccc(C(=S)NC2CCCCC2)cc1 ?
SMN2 splice up: 3%; ELG1 genotoxic: 14%; FLuc counter: 12µM*; NPC1 promoter act: 3.2µM*; Rab9 prom act: inconclusive

How did O=C(CSc1cn(Cc2ccccc2)c2ccccc12)Nc1nccs1 do in these assays?
SMN2 splice up: inconclusive; ELG1 genotoxic: 4.6µM*; FLuc counter: 0.85µM*; NPC1 promoter act: 3.2µM*; uPA surface inh: inconclusive; Rab9 prom act: 2.5µM*

What do the screens show for `Cc1cccc(C(=O)Nc2scc(-c3ccc(Br)cc3)c2C(=O)O)c1`?
uPA surface inh: -5%

What do the screens show for `COc1ccc(OC)c(-c2noc(CSc3nnc(Cc4ccccc4)n3-c3cccc(C)c3)n2)c1`?
SMN2 splice up: -10%; FLuc counter: -19%

What do the screens show for `O=C(O)Cn1cc(/C=N/Nc2ccc([N+](=O)[O-])cn2)c2ccccc21`?
ELG1 genotoxic: 0%; FLuc counter: 13µM*; NPC1 promoter act: 2%; uPA surface inh: -2%; Rab9 prom act: -3%

What do the screens show for `Cc1nc(NC(=O)/C=C/c2ccccc2)sc1C(=O)Nc1ccc(Cl)cc1`?
SMN2 splice up: 15%; ELG1 genotoxic: 6%; FLuc counter: -2%; NPC1 promoter act: -1%; uPA surface inh: 2%; Rab9 prom act: -3%

How did COc1ccc(-c2csc(-c3cccs3)n2)c(OC)c1 do in these assays?
SMN2 splice up: 11µM*; ELG1 genotoxic: 2.1µM*; FLuc counter: 3.4µM*; NPC1 promoter act: inconclusive; uPA surface inh: 6%; Rab9 prom act: 1.3µM*

What do the screens show for `COc1ccc(CCNCc2c(C(=O)O)c(C)n(Cc3ccccc3C)c2C)c(OC)c1`?
SMN2 splice up: 0%; FLuc counter: -3%

How did O=C1[C@H](CC[C@H](O)c2ccc(F)cc2)[C@@H](c2ccc(O)cc2)N1c1ccc(F)cc1 do in these assays?
FLuc counter: 0%; NPC1 promoter act: -2%; Rab9 prom act: -2%

Results for CNC(=O)c1cc2c(cn1)[nH]c1ccccc12 ?
SMN2 splice up: -12%; NPC1 promoter act: inconclusive; uPA surface inh: -84%; Rab9 prom act: inconclusive

How did CC(C)(C)OC(=O)CNC(=O)c1nc[nH]c1C(=O)N1CCc2ccccc2C1 do in these assays?
ELG1 genotoxic: 1%; FLuc counter: -1%; NPC1 promoter act: -2%; uPA surface inh: -10%; Rab9 prom act: -3%

Results for O=C(CCN1C(=O)c2ccccc2Sc2ncccc21)Nc1ccc(F)cc1F ?
FLuc counter: -5%

Results for COc1cccc(NC(=O)c2ccc(OC(F)(F)F)cc2)c1 ?
ELG1 genotoxic: inconclusive; FLuc counter: 2.4µM*; NPC1 promoter act: 4µM*; uPA surface inh: inconclusive; Rab9 prom act: 1.8µM*

Results for O=C(O)Cc1sc(-c2ccccc2Cl)nc1-c1ccccc1 ?
SMN2 splice up: -21%; ELG1 genotoxic: -11%; FLuc counter: 24µM*; NPC1 promoter act: -6%; uPA surface inh: -2%; Rab9 prom act: 4%

How did Cc1ccc(Cn2c(CN3CCN(c4cccc(Cl)c4)CC3)nc3c2c(=O)n(C)c(=O)n3C)cc1 do in these assays?
SMN2 splice up: -8%; FLuc counter: -6%

Results for Cc1ccc(/C=C(\C#N)C(=O)Nc2ccccn2)o1 ?
SMN2 splice up: 18µM*; ELG1 genotoxic: 5.2µM*; FLuc counter: 8.5µM*; NPC1 promoter act: inconclusive; uPA surface inh: -9%; Rab9 prom act: 2.5µM*

What do the screens show for `COc1ccc(NC(=O)Nc2cccc([N+](=O)[O-])c2)cc1Cl`?
SMN2 splice up: -7%; ELG1 genotoxic: -2%; FLuc counter: 21µM*; NPC1 promoter act: 1%; uPA surface inh: 1%; Rab9 prom act: 16%

Results for Cc1ccc(Nc2nc(C)cs2)cc1 ?
SMN2 splice up: 8.9µM*; ELG1 genotoxic: 21µM*; FLuc counter: 13µM*; NPC1 promoter act: inconclusive; uPA surface inh: -8%; Rab9 prom act: inconclusive

Results for Cc1ccc(CNC(=O)Nc2ccc(Cl)cc2)cc1 ?
ELG1 genotoxic: inconclusive; FLuc counter: -8%; NPC1 promoter act: inconclusive; uPA surface inh: -6%; Rab9 prom act: 4µM*

What do the screens show for `COCCOC(=O)CSc1ncccc1-c1nc2cc(C)c(C)cc2[nH]1`?
SMN2 splice up: 16µM*; ELG1 genotoxic: inconclusive; FLuc counter: 2.1µM*; NPC1 promoter act: inconclusive; uPA surface inh: inconclusive; Rab9 prom act: 3.5µM*

What do the screens show for `Nc1ccc(C(=O)N/N=C/c2ccccc2)cc1`?
SMN2 splice up: inconclusive; ELG1 genotoxic: inconclusive; FLuc counter: 11µM*; NPC1 promoter act: inconclusive; uPA surface inh: -5%; Rab9 prom act: 3.2µM*

Results for COc1ccc(/C=N/NC(=O)c2ccoc2C)cc1OC ?
SMN2 splice up: 13µM*; ELG1 genotoxic: inconclusive; FLuc counter: inconclusive; NPC1 promoter act: inconclusive; uPA surface inh: 0%; Rab9 prom act: inconclusive

How did CCCSc1nc2c(c(=O)[nH]1)C(c1ccc(O)c(OCC)c1)CC(=O)N2 (stereo not drawn) do in these assays?
FLuc counter: -15%

What do the screens show for `COc1cc(C2c3c(-c4cc(C)ccc4O)n[nH]c3C(=O)N2CCCO)ccc1OCCC(C)C` (stereo not drawn)?
SMN2 splice up: 2%; FLuc counter: -2%

Results for Cc1ccc(C(=O)Nc2cccc(N3C(=O)C4CCC(C)CC4C3=O)c2)cc1 (stereo not drawn) ?
ELG1 genotoxic: 5%; FLuc counter: 7.6µM*; NPC1 promoter act: 1%; uPA surface inh: -8%; Rab9 prom act: 23%

How did CCOc1ccc(-c2nnc(SCC(=O)Nc3cccc(Cl)c3C)o2)cc1 do in these assays?
FLuc counter: 13µM*

How did COc1ccc(NC(=O)c2c(NC(=O)c3cccc(C)c3)sc3c2CCC3)cc1 do in these assays?
SMN2 splice up: -7%; FLuc counter: inconclusive

How did N/C(=N\OC(=O)COc1ccc(Cl)cc1)c1cccnc1 do in these assays?
SMN2 splice up: 19%; ELG1 genotoxic: 9%; FLuc counter: inconclusive; NPC1 promoter act: 4%; uPA surface inh: 3%; Rab9 prom act: 1%

What do the screens show for `CC1(C)Cc2nc3oc4c(=O)n(CC(=O)Nc5ccccc5)cnc4c3cc2CO1`?
SMN2 splice up: 17%; ELG1 genotoxic: 1%; FLuc counter: 0%; NPC1 promoter act: 1%; uPA surface inh: 4%; Rab9 prom act: -2%

What do the screens show for `COc1cccc(N2CCN(c3ccc4nnc(CCC(=O)O)n4n3)CC2)c1`?
SMN2 splice up: 3%; FLuc counter: 0%

Results for CC(=O)c1cccc(NC(=O)c2cc3c(s2)-c2c(C)cccc2OC3)c1 ?
SMN2 splice up: -2%; FLuc counter: -6%
